Residues, ends and D or L forms follow the SMILES beside them. *: point of attachment. Octanoyl = CCCCCCCC(=O)*
What was measured:
Assay type in all cases: functional
[1] = test system: Plasmodium falciparum; test: GSK_TCMDC: Inhibition of Plasmodium falciparum 3D7 in whole red blood cells, using parasite LDH activity as an index of growth. Test compounds present at 2uM
[2] = test system: Plasmodium falciparum; test: GSK_TCMDC: Inhibition of Plasmodium falciparum Dd2 in whole red blood cells, using parasite LDH activity as an index of growth. Test compounds present at 2uM
[3] = test system: HepG2; test: GSK_TCMDC: Percent inhibition of human HepG2 cell line. Test compounds present at 10uM.

Q: With CC(C)[C@H](NC(=O)c1ccc(O)c(-c2ccc(Cl)c(Cl)c2)c1)C(=O)NCCN1CCOCC1 as the compound, how does the Inhibition [1] read?
A: 95%

Q: And the Inhibition [2]?
A: 44%

Q: And the Inhibition [3]?
A: 0%

Q: For CCOc1ccc(-c2noc(-c3c[nH]c4ccccc4c3=O)n2)cc1, which Inhibition [1] is on record?
A: 99%

Q: What about the Inhibition [2] of the same compound?
A: 93%

Q: What about the Inhibition [3] of the same compound?
A: 0%

Q: What does the source list for COc1ccc2nccc(N/N=C/c3cccc([N+](=O)[O-])c3)c2c1?
A: Inhibition [1]: 100%; Inhibition [2]: 98%; Inhibition [3]: 4%

Q: Which Inhibition [1] does the source give for COc1ccccc1C1CC(c2ccccc2)=NN1C(=O)c1ccco1 (stereo unspecified) here?
A: 97%

Q: And the Inhibition [2]?
A: 95%

Q: And the Inhibition [3]?
A: 12%

Q: With Cc1cnc(N)c(/C=C/c2cncc(C(=O)NCCc3ccc(Cl)cc3Cl)c2)c1.Cl as the compound, how does the Inhibition [2] read?
A: 100%

Q: And the Inhibition [3]?
A: 2%

Q: How did the Inhibition [1] turn out when O=C(O)C(=O)O.Oc1c(CN2CCC(Cc3ccccc3)CC2)cc(Cl)c2cccnc12 was run?
A: 96%

Q: What about the Inhibition [2] of the same compound?
A: 94%

Q: And the Inhibition [3]?
A: 49%

Q: With Fc1cccc(Nc2nc(NCc3ccc4ccsc4c3)nc(Nc3cccc(F)c3)n2)c1 as the compound, how does the Inhibition [1] read?
A: 94%

Q: And the Inhibition [2]?
A: 11%

Q: And the Inhibition [3]?
A: 0%

Q: What does the source list for CCCCCCCC(=O)N[C@@H](Cc1ccccc1)C(=O)N[C@H](C(=O)O)C(C)C (Octanoyl-Phe-Val-OH)?
A: Inhibition [1]: 89%; Inhibition [2]: 0%; Inhibition [3]: 0%

Q: Which results are given for Cc1cc(NC(=O)c2cc(Br)ccc2Cl)n(-c2nc(C)c(C)c(=O)[nH]2)n1?
A: Inhibition [1]: 91%; Inhibition [2]: 83%; Inhibition [3]: 54%

Q: For Cc1cc(NCC2CCN(CC3CCCCC3)C2)nc(Nc2ccc(Cl)cc2)n1 (stereo unspecified), which Inhibition [1] is on record?
A: 100%

Q: And the Inhibition [2]?
A: 74%

Q: And the Inhibition [3]?
A: 2%

Q: Which Inhibition [1] does the source give for O=C(Nc1ccccc1)N(Cc1cccc(-c2cccc(CNCc3ccc4c(c3)OCO4)c2)c1)C1CCN(Cc2ccccc2)CC1.O=C(O)C(F)(F)F here?
A: 100%

Q: What about the Inhibition [2] of the same compound?
A: 84%

Q: What about the Inhibition [3] of the same compound?
A: 96%

Q: With O=C(Cc1ccc[n+]([O-])c1)Nc1cccc(-c2cccc(-c3nc4cc(C(F)(F)F)ccc4[nH]3)c2)c1 as the compound, how does the Inhibition [1] read?
A: 92%

Q: What about the Inhibition [2] of the same compound?
A: 99%

Q: And the Inhibition [3]?
A: 41%

Q: With Br.N=c1n(CCN2CCCCC2)c2ccccc2n1CC(=O)c1cccc([N+](=O)[O-])c1 as the compound, how does the Inhibition [1] read?
A: 94%

Q: And the Inhibition [2]?
A: 0%

Q: And the Inhibition [3]?
A: 10%

Q: O=C(COc1cnc2ccccc2n1)Nc1ccccc1Sc1ccc(Cl)cc1 was tested. Which Inhibition [1] did it give?
A: 100%

Q: What about the Inhibition [2] of the same compound?
A: 100%

Q: What about the Inhibition [3] of the same compound?
A: 6%

Q: Which Inhibition [1] does the source give for O=C(Cc1cccc(OCCCN(Cc2cccc(C(F)(F)F)c2Cl)CC(c2ccccc2)c2ccccc2)c1)NCc1ccco1 here?
A: 94%

Q: And the Inhibition [2]?
A: 84%

Q: What about the Inhibition [3] of the same compound?
A: 2%

Q: What does the source list for O=C(Nc1ccc(OC2CCN(Cc3ccc(F)cc3)C2)cc1)c1cccs1.O=C(O)C(F)(F)F (stereo unspecified)?
A: Inhibition [1]: 94%; Inhibition [2]: 92%; Inhibition [3]: 2%

Q: Which results are given for COc1ccc(C(=C(C)CC(C)C(=O)O)c2ccccc2)cc1 (stereo unspecified)?
A: Inhibition [1]: 95%; Inhibition [2]: 0%; Inhibition [3]: 6%

Q: With NS(=O)(=O)c1cccc(-c2ccc3nccc(-c4cccc(S(N)(=O)=O)c4)c3c2)c1 as the compound, how does the Inhibition [1] read?
A: 98%

Q: And the Inhibition [2]?
A: 99%

Q: And the Inhibition [3]?
A: 40%

Q: Which Inhibition [1] does the source give for COCCNCc1ncsc1-c1ccc2c(Nc3ccc(Oc4ccccc4)cc3)ccnc2c1 here?
A: 91%

Q: And the Inhibition [2]?
A: 93%

Q: What about the Inhibition [3] of the same compound?
A: 34%

Source: ChEMBL document CHEMBL1157539, “Thousands of chemical starting points for antimalarial lead identification” (Nature, 2010)
